High-throughput results from PubChem.
Rows were chosen to be rich in hits. Some 4.9% of all compounds tested hit in one or more screens of this group.
Calb FLC – affects C. albicans growth with fluconazole | growth inhibition, % (no concentration beside the values) | 0.57% of 300,000 active | C. albicans CaCi-2 (fluconazole-resistant clinical isolate) + fluconazole, Alamar Blue growth, 48 h | AID 1979;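 active means growth inhibition above about 58% in most replicates, limit read from the data, passing the limit was not always enough; inconclusive means exactly half the replicates above a set limit; inactive means most replicates below a set limit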;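 further: all wells also contain fluconazole at 8 µg/ml as a sub-toxic cotreatment; 0% = median of DMSO wells and 100% = median of geldanamycin control wells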
CSC inhib – blocks cancer stem cells; inhibition, % at 7.5 µM; 1.1% of 300,000 active; cancer stem cell-like cells viability, luminescence; in the data active means inhibition above about 75%; inconclusive means no clear call, values can overlap the other calls; tested in HMLE shEcad cells
Beta apoptosis – beta cell apoptosis inhibition. protection from apoptosis, % (concentration not given with the values). 0.8% of 300,000 active. INS-1E cytokine-induced death, ATP luminescence, 48 h; percent of positive-control rescue, neutral wells zero;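 active means Every replicate reaches about 75%, or at least half do and their mean reaches it too, limit read from the data; inconclusive means At least half of replicates reach the limit but their mean does not; inactive means Under half of replicates reach the limit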;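 further: 0% = cytokine-treated negative control wells and 100% = positive control rescue; higher means more ATP so stronger rescue from cytokine killing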
PP1 counter – PP1-alpha (human) inhibition in PP5 counter-screen; 0.9% of 320,000 active; inhibition, % at 6.7 µM; AID 2235; P62136; purified PP1alpha, OMFP fluorescence;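 active means inhibition above the mean inhibition of all tested compounds plus 3 SD, computed separately for each screening campaign, cut at about 15% in these data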
PP5 primary – PP5 (human) phosphatase inhibition; inhibition, % at 6.7 µM; purified PP5c, OMFP substrate fluorescence; 0.18% of 320,000 active; P53041; AID 1987;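 active means inhibition above the campaign's mean inhibition across all tested compounds plus 3 SD, cut at about 9.5% in these data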;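 further: 0% = DMSO only and 100% = 100 µM cantharidin control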
Mdm2 MdmX PPI – disrupts the human Mdm2-MdmX interaction; SaOS-2 split-luciferase Mdm2/MdmX complementation, luminescence; inhibition, % at 8 µM; 3% of 330,000 active; AID 485346;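 active means inhibition of at least 50% at 8 µM in the primary screen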
Mdm2-MdmX conf – human Mdm2/MdmX binding inhibition, confirmed; shares compounds with Mdm2 MdmX PPI; luminescent assay; inhibition, % at 8 µM; 55% of 10,000 active; AID 489028; in the data active means inhibition above about 40%
FLuc counter – full-length luciferase inhibition in Mdm2/MdmX counter-screen; 77% of 6,200 active; inhibition, % at 8 µM; SaOS-2 full-length luciferase counterscreen, luminescence; AID 504607; shares compounds with Mdm2 MdmX PPI;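 active means mean inhibition at 8 µM reaching about 37%, which flags the compound as non-specific, limit read from the data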;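 further: p53-null SaOS-2 cells with luciferase driven by a doxycycline-inducible promoter; compound on cells about two nights before reading with doxycycline added after day one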
Starred values were filed as active, the others as inactive; ? = inconclusive; · = no result given.

SMILES	Calb FLC	CSC inhib	Beta apoptosis	PP1 counter	PP5 primary	Mdm2 MdmX PPI	Mdm2-MdmX conf	FLuc counter
Cc1cc(C)c(NC(=O)CSc2nc3ccc(NC(=O)CSc4nnnn4-c4ccccc4)cc3s2)c(C)c1	-57	-1	14	4	3	14	·	·
C=C1/C=C(\C)C(C)(O)CC(O)CC(=O)C(O)C(O)C(C)CC(C)OC(=O)/C(C)=C/CC/C=C/C(OC)C(O)CC(C)C1 (stereo not drawn)	·	·	-10	·	·	37	·	·
CCCNC(=O)c1ccc2c(=O)c(O)c(C)[nH]c2c1	-3	-5	-4	-2	-1	0	·	·
CCN(CC)CCCNC(=O)c1cc2c(-c3cccc(OC)c3)nn(C)c2s1	-2	31	2	-4	2	23	·	·
CC1COc2ccccc2N1C(=O)c1ccc(Cl)nc1 (stereo not drawn)	13	-17	2	-7	-3	-2	·	·
CCCN(CCC)CCNC(=O)c1cc2c(=O)n(CC)c3ccccc3c2s1	1	0	7	-3	2	71*	46*	69*
COC(=O)[C@@]1(Cc2ccc(OC)cc2)[C@@H]2C(=CC(=O)[C@H]2CC(=O)C(=O)N2CCCC2)CN1C(=O)c1ccccc1	·	37	-16	2	4	69*	22	·
Cc1ccc2nc(SCC(=O)N3CCC(C)CC3)nc(=O)n2c1	-7	1	3	-4	0	2	·	·
Cc1cc([N+](=O)[O-])ccc1NC(=O)C(C)N1CCN(c2ccccn2)CC1 (stereo not drawn)	25	6	6	-4	1	-7	·	·
COC(=O)c1cc(=O)n(CCc2ccc(OC)c(OC)c2)c(=Nc2ccc(F)c(Cl)c2)s1	1	110*	11	-5	-1	84*	11	·
CCN(CC)c1ccc(NC(=O)c2ccc(=O)[nH]c2)cc1S(=O)(=O)Nc1ccccc1OC	13	46	16	2	5	50*	56*	54*
CC(=O)CSc1nc2ccc(Nc3nc(N4CCOCC4)nc(N4CCOCC4)n3)cc2s1	5	-7	2	-2	4	21	·	·
Cn1c(=O)c(C(=O)CCl)c(N)n(Cc2ccccc2)c1=O	4	20	1	-3	5	58*	46*	86*
O=C(CCc1ccc(O)cc1)N/N=C/c1coc2ccccc2c1=O	19	-9	-4	-2	1	-28	·	·
CCN(CC)CCN(Cc1cc2cc3c(cc2[nH]c1=O)OCO3)C(=S)NCCOC	-12	12	-3	-7	4	21	·	·
O=C(CN1CCN(Cc2ccccc2)CC1)Nc1ccc([N+](=O)[O-])cc1C(=O)Nc1ccccc1F	23	10	1	0	2	54*	30	·
COc1ccc(CCN=C(N)NS(=O)(=O)c2ccc(C)c(C)c2)cc1	17	-1	-1	-3	2	17	·	·
O=C(/C=C/c1cccs1)N1CCN(c2ccccc2)CC1	-2	2	-4	-8	3	-3	·	·
OCC[C@H]1C[C@@H](O)[C@H](O)[C@@]2(CCCCO2)O1	-7	0	-4	-1	2	-2	·	·
CCC1C(=O)N=C(SCC(=O)Nc2nc3ccccc3s2)NC1=O (stereo not drawn)	6	-21	-2	-4	0	72*	18	·
O=C(NCCCc1ccccc1)c1c(O)nc2sccn2c1=O	-23	-10	·	8	-1	75*	57*	52*
COc1ccc(-c2nnc(-c3cc4ccccc4oc3=O)o2)cc1	8	-2	-3	-3	2	-14	·	·
CCN1C(=O)c2cccc3c(NC(=O)c4ccc(S(=O)(=O)N5CCOCC5)cc4)ccc1c23	-1	-1	-2	0	2	51*	49*	94*
COc1cccc(NC(=S)NCc2ccc3c(c2)cc(C)n3C)c1	-25	·	·	·	·	·	·	·
Nc1nc(-c2ccc(Cl)cc2)nc(-c2ccc(Cl)cc2)n1	4	25	-4	-7	-2	57*	40*	61*
COc1ccc(Cl)cc1C(=O)O/N=C(\N)c1ccc(Cl)cc1	18	-7	9	-3	0	71*	45*	81*
